Source: PubChem (National Center for Advancing Translational Sciences (NCATS))
The list is not random: actives were taken first. Their share in the collection is about 12%.
BAZ2B inh: inhibitors of human BAZ2B bromodomain | Q9UIF8 | hit rate 4.4% among 360,000 | Potency, µM (top dose mostly 114 µM), most hits filed as inhibitors | AlphaScreen BAZ2B-H3K14Ac peptide displacement; further: nearly all actives have a fitted effect of over 60% in size
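AlphaScreen displacement: compounds (up to 110uM) incubated 30 min at room temperature with a preformed 50 nM BAZ2B/50 nM biotinylated H3K14Ac peptide complex in PBS pH 7.4 with Tween-20. Donor and acceptor beads at 10 ug/mL final added, 20 min light-protected before reading.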
JMJD2A Tudor: blocks the human JMJD2A Tudor domain; AlphaScreen JMJD2A-Tudor / H3K4me3 peptide binding; Potency, µM (doses to about 114 µM), most hits filed as inhibitors; hit rate 4.4% among 390,000; further: nearly all actives have a fitted effect of over 50% in size
G9a inh: blocks human histone lysine methyltransferase G9a; Potency, µM (highest dose often 102 µM), most hits filed as inhibitors; G9a H3K9 monomethylation, AlphaScreen, 2 h; Q96KQ7; hit rate 8.8% among 350,000; further: nearly all actives have a fitted effect of over 75% in size
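Compounds were preincubated with 20 nM G9a for 15 min, after which biotinylated H3K9 peptide (500 nM) and SAM (20 uM) started a 2 h room-temperature reaction. Monomethylated product was quantified by antibody-based AlphaScreen chemiluminescence.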
HP1b chromo inh: blocks HP1-beta chromodomain binding to methylated histone tails; P83916; AlphaScreen HP1-beta / biotin-H3K9me3 peptide binding; Potency, µM (series often up to 114 µM), actives largely listed as inhibitors; hit rate 0.56% among 390,000; further: nearly all actives have a fitted effect of over 70% in size
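HP1-beta protein (50 nM final) preincubated 30 min at room temperature with biotinylated H3(1-18)K9me3 peptide (50 nM) in PBS pH 7.4, 0.01% Tween-20, then compound added for 30 min. AlphaScreen streptavidin donor/nickel chelate acceptor beads (10 ug/mL final), 30 min dark, luminescence read.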
Sfp PPTase inh: blocks B. subtilis Sfp PPTase activity; Q9F4F7; Biochemical Sfp PPTase activity, qHTS; Potency, µM, usual class: inhibitors; hit rate 3.5% among 310,000; AID 1490;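 further: the enzyme is Sfp with the accession as filed and its product quenches rhodamine fluorescence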
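After 15 min at room temperature with compound, 15 nM Sfp received 5 uM rhodamine-CoA plus 12.5 uM BHQ-2-ybbR (50 mM Hepes pH 7.6, 10 mM MgCl2). Rate came from the fluorescence difference over 30 min, ex 525/em 598 nm.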
PLK1 PBD inh: PLK1 (human) polo-box domain binding inhibition; P53350; Plk1 PBD binding of FITC phosphopeptide, fluorescence polarization; hit rate 2.8% among 360,000; Potency, µM, hits mostly inhibitors; AID 720504; further: series mostly up to about 57 µM; nearly all actives have a fitted effect of over 65% in size
Numbers stand for hits; i = inactive; ? = inconclusive; nt = no result given; [ ] = remark or other dose. The call rests on the fitted dose curve; in most records, active means well fitted curve in the direction sought with a large enough effect; inconclusive means small, poorly fitted or top-dose-only effect, or another doubt; inactive means no such curve, though single readings can be large; an effect the other way counts as inactive or inconclusive.

SMILES | BAZ2B inh | JMJD2A Tudor | G9a inh | HP1b chromo inh | Sfp PPTase inh | PLK1 PBD inh
O=C1C(NS(=O)(=O)c2cccs2)=C(N2CCN(c3cccc(C(F)(F)F)c3)CC2)C(=O)c2ccccc21 | 10µM | 40µM | ? | ? | i | i
O=C(O)C1Cc2ccccc2CN1C(=O)c1ccccc1 (centres undefined) | i | i | ? | i | i | i
CCCNC(=O)Cn1ncc2c3ccccc3n(CCC)c2c1=O | i | i | i | i | nt | nt
COc1ccccc1C(=O)Nc1ccc2nc(N3CCC(C)CC3)cc(C)c2c1 | i | i | i | i | nt | nt
O=C(O)C1=C(OCc2ccc(F)c(F)c2)C(=O)NCC1 | i | ? | i[12.7 µM] | i | i | 27µM
Cc1ccccc1NC(=O)Cn1nnc2sc3c(c2c1=O)CC(C)(C)OC3 | i | i | i | i | i | i
Cc1cccc(N2CCN(C(=O)CCS(=O)(=O)c3ccc(Br)cc3)CC2C)c1 (centres undefined) | 32µM | ? | 25µM | 28µM | i | ?
COc1cccc(C2C3=C(N=c4s/c(=C\c5ccc(OCC(=O)O)cc5)c(=O)n42)c2ccccc2CC3)c1 (centres undefined) | 50µM | 45µM | 20µM | i | 56µM | ?
O=C(CNC(=O)c1cccs1)Nc1ncccc1O | 56µM | i | i | i | nt | i
Cc1ccc(NC(=O)c2c(C)oc3ccc(O)c(CN4CCCCC4)c23)c(C)c1 | i | i | i | i | nt | nt
COc1ccccc1NNC(=O)c1cc(C(C)(C)C)nn1Cc1ccccc1 | ? | i | 13µM | i | i | i
c1nnc(NC2=NCCCCC2)s1 | i | i | i | i | i | i
Cn1c(NC(=O)c2ccc(F)cc2)c(-c2ccccn2)c(=O)c2ccccc21 | i | i | ? | i | i | i
CCc1nnc(NC2=NCCC2)s1 | ? | 70.8µM | ? | i | 56.2µM | i
COc1ccc(C2=CC(=O)OC3(CCCC3)O2)cc1 | ? | i | 45µM | i | i | i
Cc1cccc(CNC(=O)CN2C(=O)C3CCCCN3c3ccc(C(=O)N4CCCC4)cc32)c1 (centres undefined) | i | i | i | i | nt | nt
OCCNCCCOc1cccc(Cl)c1Cl | nt | nt | nt | nt | i | nt
Cc1sc2nc(C)n(/N=C/N(C)C)c(=O)c2c1C | i | i | i[12.7 µM] | i | i | i
Cc1cc(C)c2c(=O)n(CC(=O)N3CCC(Cc4ccccc4)CC3)sc2n1 | i | nt | 1.58µM | nt | 7.94µM | nt
COc1ccccc1NC(=O)C1=C(C)Nc2nc(SCc3ccccc3F)nn2C1c1cccs1 (centres undefined) | i | i | i | i | nt | nt
O=C1CCN(Cc2ccccc2)C=C1c1ccc2ccccc2c1 | nt | 45µM | nt | i | nt | ?
Cc1ccc(C)c(Nc2nnc(-c3ccc(C)c(S(=O)(=O)N4CCN(C)CC4)c3)c3ccccc23)c1 | ? | ? | 12.6µM | i | nt | nt
CCOc1ccccc1C(=O)NCC(c1ccc(N(C)C)cc1)N1CCc2ccccc21 (centres undefined) | 5.6µM | 10µM | 13µM | ? | nt | nt
Clc1ccc(-n2nnc(-c3nccs3)n2)cc1Cl | i | 16µM | 3.2µM | i | 40µM | 27µM
Cc1nnc(SCC(=O)Nc2cccc(S(=O)(=O)N3CCCC3)c2)n1C1CC1 | nt | nt | nt | nt | nt | i
SMILES | BAZ2B inh | JMJD2A Tudor | G9a inh | HP1b chromo inh | Sfp PPTase inh | PLK1 PBD inh
CCn1c(N)c(C(=O)N2CCOCC2)sc1=S | i | i | 10µM | ? | 45µM | 15µM
CCCC(=O)OCCNc1cc(Sc2nc3ccccc3[nH]2)c2nonc2c1[N+](=O)[O-] | ? | 79.4µM | ? | ? | 10µM | 1.89µM
COc1ccc(NC(=O)c2cc(S(=O)(=O)N3CCCCCC3)cn2C)cc1Cl | i | i | i | i | nt | nt
CCN1CCN(C(=O)c2cc(-c3ccco3)nc3ccccc23)CC1 | 71µM | i | ? | i | nt | i
O=C(CCc1ccccc1)Nc1nccs1 | i | i | i[0.501 µM] | i | i | i
CCOC(=O)/C(=N/Nc1ccc(OC)cc1)Sc1nnc(CCc2ccccc2)n1-c1ccccc1 | i | i | ? | i | i | i
